# Reference: PubChem BioAssay
# Where “and” joins values, the source holds several entries; their conditions need not be identical. Equal entries are not always repeated. Calls of active or inactive are those of the source. Unless noted, no rule for the calls is given here.
# Key:
# [1] = test system: Aerobactin synthetase IucA (Klebsiella pneumoniae); assay: inhibition of K. pneumoniae IucA enzyme – biochemical, Tocris library, absorbance (AID 1345561); settings: purified IucA enzyme assay, absorbance (OD) read-out; stronger effect = lower value;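 tested at 8 µM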;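 also: 100% = enzyme without compound and 0% = no enzyme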
# [2] = viability loss with induced miR-34 in A549 – imaging, A549 dox-inducible miR-34, nuclei and caspase counts, primary screen (AID 1347080;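 active = compounds whose cell count with miR-34 switched on is under 0.7 times the count with it off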); settings: A549 miR-34 inducible, Hoechst nuclei count, 48 h
# [3] = galactose survival enhancers in mitochondrial complex I cybrids – cell-based, galactose medium, ATP luminescence, primary screen (AID 1645843;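 active = z-score of at least 1.8 in each of two replicates, scored against plate mean and spread of sample wells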;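 also: positive z means more ATP and so rescue of galactose-driven cybrid death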); settings: complex I mutant cybrid cells, 72 h, stronger effect = higher value
# [4] = growth inhibition, single agent or in combination, cell-based, chromothripsis tumors, cisplatin or BGB combos (AID 1671449; in the data active = inhibition above about 80%;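 also: cells exposed for 96 hours; 0% = vehicle DMSO and 100% = killing by high DMSO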); settings: LFS_MB_P medulloblastoma cells
# [5] = growth inhibition, single agent and combos, cell-based, chromothripsis tumors, cisplatin or BGB combos (AID 1671450; in the data active = inhibition above about 80%;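 also: cells exposed to compound for four days; 0% = vehicle DMSO and 100% = cell killing by high DMSO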); settings: HDN33 neuroblastoma cells, stronger effect = higher value
# [6] = growth inhibition, single agents and combos, ICB984, cell-based, cisplatin or BGB combos, synergistic combos for chromothripsis tumors (AID 1671451); settings: ICB984 medulloblastoma cells, drug combinations, stronger effect = higher value;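 also: cells exposed for 96 hours before readout; 0% = vehicle DMSO and 100% = killing by high DMSO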
# [7] = growth inhibition, single agents and combos, HTB85, cell-based, BGB or cisplatin IC20 combos, synergistic combos for chromothripsis tumors (AID 1671453; in the data active = inhibition above about 80%;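 also: cells exposed for 96 hours before readout; 0% = vehicle DMSO and 100% = high DMSO killing control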); settings: HTB85 osteosarcoma cells, drug combinations, stronger effect = higher value
# [8] = P. berghei load reduction in hepatocytes – cell-based, HepG2, luciferase luminescence, HepG2 viability, primary screen (AID 624349; in the data active = parasite load remaining mostly below about 12%, no sharp cut-off; inactive = mostly above about 10%;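 also: 100% = mean of DMSO negative control wells on the same plate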); settings: P. berghei liver stage in HepG2, luciferase luminescence, concentration not given here; parasite load remaining: stronger effect = lower value; viability: measured here: HepG2 viability without parasites
# [9] = stronger effect = lower value, cell number ratio, induced over uninduced
# [10] = measured here: relative caspase fold change +Dox/-Dox
# [11] = measured here: total cells with miR-34 induction, stronger effect = lower value
# [12] = measured here: total cells without miR-34 induction
smiles,measurement,setting,value
COc1ccc2[nH]c(I)c(CCNC(C)=O)c2c1,remaining activity,[1],98.4% (inactive)
same,fold change,[2]; [9],0.928 (inactive)
same,fold change,[2]; [10],0.922
same,cell count,[2]; [11],8770
same,cell count,[2]; [12],9460
same,z-score,[3],0.09 (inactive)
COc1cc(C=O)c([N+](=O)[O-])cc1OC,remaining activity,[1],102% (inactive)
same,fold change,[2]; [9],0.928 (inactive)
same,fold change,[2]; [10],1.17
same,cell count,[2]; [11],8790
same,cell count,[2]; [12],9460
same,z-score,[3],-0.05 (inactive)
same,inhibition,"[4]; at 0.5 µM, stronger effect = higher value",-16.6% (inactive)
same,inhibition,"[4]; measured here: combination with BGB IC20, at 0.005 µM",9.48%
same,inhibition,"[4]; measured here: combination with BGB IC40, at 0.005 µM",-5.33%
same,inhibition,"[4]; measured here: combination with BGB IC40, at 0.05 µM",7.41%
same,inhibition,"[4]; measured here: combination with cisplatin, at 0.5 µM, stronger effect = higher value",-18.5%
same,inhibition,"[4]; measured here: combination with cisplatin, at 5 µM, stronger effect = higher value",3.4%
same,inhibition,"[5]; BGB combo, at 5 µM",-38.7%
same,inhibition,[5]; at 0.5 µM,-19.7% (inactive)
same,inhibition,"[5]; cisplatin combo, at 5 µM",-6.74%
same,inhibition,"[5]; measured here: with BGB IC20 combination, at 0.5 µM",-8.97%
same,inhibition,"[5]; measured here: with cisplatin IC20 combination, at 0.5 µM",-29.9%
same,inhibition,"[5]; single agent, at 5 µM",0.626%
same,inhibition,"[6]; BGB IC20 combo, at 0.005 µM",-9.07%
same,inhibition,"[6]; BGB IC40 combo, at 0.005 µM",-48.2%
same,inhibition,"[6]; BGB IC40 combo, at 0.05 µM",-39.8%
same,inhibition,[6]; at 0.5 µM,-35.2% (inactive)
same,inhibition,"[6]; cisplatin combo, at 0.05 µM",-45.3%
same,inhibition,"[6]; cisplatin combo, at 0.5 µM",-48.6%
same,inhibition,"[6]; cisplatin combo, at 5 µM",-19.2%
same,inhibition,"[6]; measured here: 5 uM single agent, at 5 µM",-4.36%
same,inhibition,[7]; at 0.5 µM,-19.8% (inactive)
same,inhibition,"[7]; measured here: with BGB IC20, at 0.5 µM",-22.3%
same,inhibition,"[7]; measured here: with BGB IC20, at 5 µM",-12.5%
same,inhibition,"[7]; measured here: with cisplatin IC20, at 0.5 µM",-24.3%
same,inhibition,"[7]; measured here: with cisplatin IC20, at 5 µM",-32.4%
same,inhibition,"[7]; single agent, at 5 µM",-9.78%
C#CCN1C(C)=C(C(=O)OC)C(c2cccc([N+](=O)[O-])c2)C(C(=O)OCC)=C1C (centres undefined),remaining activity,[1],122% (inactive)
same,fold change,[2]; [9],0.951 (inactive)
same,fold change,[2]; [10],0.816
same,cell count,[2]; [11],7120
same,cell count,[2]; [12],7490
same,z-score,[3],-0.3 (inactive)
CCn1c(=O)[nH]c2ccccc21,remaining activity,[1],111% (inactive)
same,fold change,[2]; [9],0.854 (inactive)
same,fold change,[2]; [10],1.07
same,cell count,[2]; [11],7770
same,cell count,[2]; [12],9100
same,z-score,[3],-0.455 (inactive)
COc1ccc(-c2ccc(=N)n(CCCC(=O)O)n2)cc1,remaining activity,[1],122% (inactive)
same,fold change,[2]; [9],0.902 (inactive)
same,fold change,[2]; [10],0.531
same,cell count,[2]; [11],8640
same,cell count,[2]; [12],9580
same,z-score,[3],-0.295 (inactive)
c1ccc(COCCCc2cnc[nH]2)cc1,remaining activity,[1],112% (inactive)
same,fold change,[2]; [9],0.883 (inactive)
same,fold change,[2]; [10],2.69
same,cell count,[2]; [11],8520
same,cell count,[2]; [12],9640
same,z-score,[3],-0.18 (inactive)
Cc1nc2sccn2c(=O)c1CCN1CCC(=C(c2ccccc2)c2ccc(F)cc2)CC1,remaining activity,[1],120% (inactive)
same,fold change,[2]; [9],0.974 (inactive)
same,fold change,[2]; [10],1.11
same,cell count,[2]; [11],7180
same,cell count,[2]; [12],7370
same,z-score,[3],-0.655 (inactive)
NC(=O)N1c2ccccc2CC(O)c2ccccc21 (centres undefined),remaining activity,[1],111% (inactive)
same,fold change,[2]; [9],0.942 (inactive)
same,fold change,[2]; [10],0.846
same,cell count,[2]; [11],8870
same,cell count,[2]; [12],9420
same,z-score,[3],-0.055 (inactive)
O=C(c1ccc2c(c1)OCO2)N1CCCCC1,remaining activity,[1],118% (inactive)
same,fold change,[2]; [9],0.987 (inactive)
same,fold change,[2]; [10],0.905
same,cell count,[2]; [11],9020
same,cell count,[2]; [12],9140
same,z-score,[3],-0.205 (inactive)
Cc1c(CC(C)(C)C(=O)O)n(Cc2ccc(Cl)cc2)c2ccc(F)cc12,remaining activity,[1],112% (inactive)
same,fold change,[2]; [9],0.952 (inactive)
same,fold change,[2]; [10],0.72
same,cell count,[2]; [11],8220
same,cell count,[2]; [12],8630
same,z-score,[3],0.1 (inactive)
c1ccc(-c2n[nH]c3c2oc2ccccc23)cc1,parasite load remaining,[8],24.1% (inactive)
same,viability,[8],103%
same,remaining activity,[1],98.7% (inactive)
same,fold change,[2]; [9],0.891 (inactive)
same,fold change,[2]; [10],1.09
same,cell count,[2]; [11],6520
same,cell count,[2]; [12],7320
same,z-score,[3],0.045 (inactive)
CCC(=O)NC1CCc2cccc(OC)c2C1 (centres undefined),remaining activity,[1],123% (inactive)
same,fold change,[2]; [9],1.01 (inactive)
same,fold change,[2]; [10],0.925
same,cell count,[2]; [11],8550
same,cell count,[2]; [12],8470
same,z-score,[3],-0.165 (inactive)
N#C/C(=C\c1ccc(O)c(O)c1)C(=O)NCCCc1ccccc1,remaining activity,[1],98.4% (inactive)
same,fold change,[2]; [9],0.871 (inactive)
same,fold change,[2]; [10],1.07
same,cell count,[2]; [11],7250
same,cell count,[2]; [12],8330
same,z-score,[3],-0.64 (inactive)
CCN(CC)CCCCN1c2ccccc2Oc2ccc(Cl)cc21,parasite load remaining,[8],45.6% (inactive)
same,viability,[8],112%
same,remaining activity,[1],88.2% (inactive)
same,fold change,[2]; [9],1.24 (inactive)
same,fold change,[2]; [10],0.706
same,cell count,[2]; [11],276
same,cell count,[2]; [12],224
same,z-score,[3],-0.7 (inactive)
O=C(Nc1ccc([N+](=O)[O-])cc1O)Nc1ccccc1Br,remaining activity,[1],105% (inactive)
same,fold change,[2]; [9],1.13 (inactive) and 1.09 (inactive)
same,fold change,[2]; [10],1.05 and 1.85
same,cell count,[2]; [11],5450 and 2460
same,cell count,[2]; [12],4830 and 2250
same,z-score,[3],-0.58 (inactive)
COc1[nH]c2ccc(F)cc2c1C(=O)OCC1CCN(CCNS(C)(=O)=O)CC1,remaining activity,[1],110% (inactive)
same,fold change,[2]; [9],0.927 (inactive)
same,fold change,[2]; [10],0.654
same,cell count,[2]; [11],8220
same,cell count,[2]; [12],8880
same,z-score,[3],-0.185 (inactive)
N#C/C(=C\c1ccc(O)c(O)c1)C(N)=O,remaining activity,[1],122% (inactive)
same,fold change,[2]; [9],0.887 (inactive)
same,fold change,[2]; [10],1.74
same,cell count,[2]; [11],9080
same,cell count,[2]; [12],10200
same,z-score,[3],-0.47 (inactive)
FC(F)(F)c1cc(CO[C@H]2CCCN[C@H]2c2ccccc2)cc(C(F)(F)F)c1,remaining activity,[1],112% (inactive)
same,fold change,[2]; [9],1.01 (inactive)
same,fold change,[2]; [10],0.987
same,cell count,[2]; [11],2150
same,cell count,[2]; [12],2140
same,z-score,[3],-0.8 (inactive)
C=CC(=O)c1ccc2ccccc2c1,remaining activity,[1],118% (inactive)
same,fold change,[2]; [9],0.911 (inactive)
same,fold change,[2]; [10],1.23
same,cell count,[2]; [11],8570
same,cell count,[2]; [12],9410
same,z-score,[3],-0.58 (inactive)
